Source: PubChem BioAssay (Tox21)
Records with an inconclusive call do not appear. A call without a number means that no potency is given here. Active and inactive are the calls of the source. Unless noted, calls come from the whole dose curve; as a rule, active = well fitted curve in the direction sought with a large enough effect in the repeat runs; inconclusive = weak or mixed curves; inactive = no such curve, though single readings can be large; an effect the other way counts as inactive or inconclusive. Positions of bridges follow the written chain, without caps; N, C: chain ends. Non-standard residues stand in square brackets, D forms with d. Residues, ends and D or L forms follow the SMILES beside them. *: point of attachment. X1 = CC[C@@H](C)[C@@H](N)C1=N[C@H](C(=O)*)CS1; d(aIle) = CC[C@H](C)[C@@H](N)C(=O)O; dOrn = NCCC[C@@H](N)C(=O)O

Experiments:
[1] = qHTS assay for small molecule agonists of the p53 signaling pathway (AID 651631; calls by dose curve; note: nearly all actives have a fitted effect of over 15% in size; note: potency is the fitted concentration of half-maximal effect)
Summary of the method: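 p53RE-bla HCT-116 cells; compounds 16 h, 37 °C; LiveBLAzer B/G FRET substrate 2 h RT; fluorescence intensity read-out, qHTS format.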

[2] = qHTS assay for small molecules that induce genotoxicity in human embryonic kidney cells expressing luciferase-tagged ATAD5 (AID 651632); note: nearly all actives have a fitted effect of over 15% in size
Summary of the method: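 Quantitative HTS in HEK293T expressing luciferase-tagged ATAD5, whose levels rise upon DNA damage. Exposure ran 16 hr at 37C and 5% CO2, with luminescence read 30 min after Amplite addition at room temperature.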

[3] = qHTS assay for small molecule agonists of the p53 signaling pathway - cell viability (AID 651633; calls by dose curve; note: nearly all actives have a fitted effect of over 30% in size; note: potency is the fitted concentration of half-maximal effect)
Summary of the method: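 Viability counter-read: CellTiter-Glo luminescence (30 min, room temperature) in the same p53RE-bla plates. These plates had been exposed to compounds for 16 h at 37 C.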

[4] = qHTS assay for small molecules that induce genotoxicity in human embryonic kidney cells expressing luciferase-tagged ATAD5 - cell viability (AID 651634; calls by dose curve; note: nearly all actives have a fitted effect of over 25% in size; note: potency is the fitted concentration of half-maximal effect)
Summary of the method: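 After 15.5 hr incubation with compound at 37C, 5% CO2, HEK293T ATAD5-luciferase cells received CellTiter-Fluor reagent; fluorescence intensity was quantified following 30 min at 37C.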

[5] = qHTS assay for small molecule disruptors of the mitochondrial membrane potential - cell viability (AID 720634; calls by dose curve; note: nearly all actives have a fitted effect of over 20% in size; note: potency is the fitted concentration of half-maximal effect)
Summary of the method: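 ATP-based luminescent viability readout (CellTiter-Glo, 30 min, room temperature) in HepG2 cells multiplexed with the m-MPI membrane potential dye; compound exposure lasted 1 hr at 37 C.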

[6] = qHTS assay for small molecule disruptors of the mitochondrial membrane potential (AID 720635); note: potency is the fitted concentration of half-maximal effect
Summary of the method: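 Mitochondrial membrane potential tracked with Mito-MPS dye, red aggregates (ex 540/em 590 nm) against green monomers (ex 490/em 535 nm). Compound treatment 1 hr at 37C, dye 30 min in HepG2.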

[7] = qHTS assay to test for compound auto fluorescence at 590 nm (red) in HepG2 cells (AID 720674)
Summary of the method: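 We screened compounds on adherent HepG2 cells, incubating them for an hour at 37 C in 5% CO2 before reading emission at 590 nm under 540 nm excitation; values reflect equivalence to Rose Bengal sodium fluorescence.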

[8] = qHTS assay to test for compound auto fluorescence at 535 nm (green) in HepG2 cells (AID 720675)
[9] = qHTS assay to test for compound auto fluorescence at 460 nm (blue) in HEK293 cells (AID 720678)
Summary of the method: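 Cells were seeded and left to adhere for 4-5 hr at 37C. Compounds were then pin-transferred. After an overnight incubation at 37C under 5% CO2, intrinsic fluorescence at 405/460 nm was measured and referenced to triamterene.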

[10] = qHTS assay to test for compound auto fluorescence at 590 nm (red) in HEK293 cells (AID 720679)
Summary of the method: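 Each well held 2,000 HEK293 cells in medium containing 10% dialyzed FBS. Following 4-5 hr attachment at 37C, 23 nL test compound or DMSO was added; plates sat overnight, and red fluorescence (540/590nm) was recorded.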

[11] = qHTS assay to test for compound auto fluorescence at 535 nm (green) in HEK293 cells (AID 720680)
[12] = qHTS assay to test for compound auto fluorescence at 535 nm (green) in HEK293 cell free culture (AID 720682)
Summary of the method: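 Cell-free medium (DMEM, 10% FBS) receives compound or DMSO by pintool. Plate read directly at Ex 485/Em 535 nm. Signal converted to fluorescein equivalency.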

[13] = qHTS assay to test for compound auto fluorescence at 590 nm (red) in HEK293 cell free culture (AID 720683)
Summary of the method: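 Red-channel autofluorescence of compounds in culture medium (DMEM, 10% FBS), no cells, measured at 540/590 nm. Rose Bengal sodium is the reference fluorophore for equivalence.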

[14] = qHTS assay to test for compound auto fluorescence at 590 nm (red) in HepG2 cell free culture (AID 720684)
Summary of the method: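 No cells present: MEM + 10% FBS only. Compound pinned in, red label read (540/590 nm). Activity = fluorescence equivalent to Rose Bengal sodium.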

[15] = qHTS assay to test for compound auto fluorescence at 460 nm (blue) in HepG2 cell free culture (AID 720685)
Summary of the method: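 Cell-free plates of MEM plus 10% FBS received 23 nL compound or DMSO vehicle; blue-channel (405/460 nm) intensity scored against triamterene as reference fluorophore.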

[16] = qHTS assay to test for compound auto fluorescence at 535 nm (green) in HepG2 cell free culture (AID 720686)
[17] = qHTS assay to test for compound auto fluorescence at 460 nm (blue) in HepG2 cells (AID 720687)
Summary of the method: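 Blue-channel autofluorescence (Ex/Em 405/460 nm, triamterene-equivalent) was measured after 1 hr compound exposure at 37 C, 5% CO2. Cells were HepG2, plated overnight at 37 C in MEM plus 10% FBS.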

[18] = qHTS assay to test for compound auto fluorescence at 460 nm (blue) in HEK293 cell free culture (AID 720681)
Summary of the method: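 Blue fluorescence (Ex 405/Em 460 nm, triamterene-equivalent) was read immediately after pin transfer of compound or DMSO into medium (DMEM, 10% FBS) without cells.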

[19] = target: Glucocorticoid receptor (Homo sapiens) (UniProt P04150); assay: qHTS assay to identify small molecule agonists of the glucocorticoid receptor (GR) signaling pathway (AID 720691; active = well fitted activation curve with a large enough effect in the signal ratio in the repeat runs, not every such curve was filed as active; the % refers to the signal ratio); conditions: GR-bla HeLa, beta-lactamase reporter ratio, 18 h; activation: at 62.4 µM (top of the series)
Glucocorticoid receptor (Homo sapiens), sequence (P04150 whole entry, looked up): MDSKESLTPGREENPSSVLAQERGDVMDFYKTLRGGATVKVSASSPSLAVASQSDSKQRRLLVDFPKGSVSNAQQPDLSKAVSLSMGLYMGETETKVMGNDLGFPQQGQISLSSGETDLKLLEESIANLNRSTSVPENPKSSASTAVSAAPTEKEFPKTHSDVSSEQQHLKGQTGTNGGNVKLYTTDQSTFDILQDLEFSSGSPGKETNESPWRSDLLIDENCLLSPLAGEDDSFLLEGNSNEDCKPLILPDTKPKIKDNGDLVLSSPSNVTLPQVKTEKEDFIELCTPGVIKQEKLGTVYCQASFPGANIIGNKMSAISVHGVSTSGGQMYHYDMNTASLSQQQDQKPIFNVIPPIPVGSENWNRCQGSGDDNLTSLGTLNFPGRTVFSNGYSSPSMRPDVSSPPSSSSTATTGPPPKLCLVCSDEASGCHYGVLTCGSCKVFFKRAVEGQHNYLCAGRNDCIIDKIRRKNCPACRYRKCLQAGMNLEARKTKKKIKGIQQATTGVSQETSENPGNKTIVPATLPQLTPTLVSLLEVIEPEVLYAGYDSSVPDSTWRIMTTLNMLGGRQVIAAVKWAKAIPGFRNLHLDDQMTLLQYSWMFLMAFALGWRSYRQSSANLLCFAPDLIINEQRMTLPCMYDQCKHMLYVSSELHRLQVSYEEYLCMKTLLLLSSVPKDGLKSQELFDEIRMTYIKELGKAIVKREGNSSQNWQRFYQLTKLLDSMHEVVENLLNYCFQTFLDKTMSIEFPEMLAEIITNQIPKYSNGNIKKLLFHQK
Summary of the method: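 Cells: GR-bla HeLa, endogenous GR with stably integrated GRE-beta-lactamase reporter. Treatment 18 h, 37 C, compounds delivered in DMSO. Detection via LiveBLAzer B/G FRET substrate, 2 h RT, fluorescence intensity.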

[20] = target: Glucocorticoid receptor (Homo sapiens) (UniProt P04150); assay: qHTS assay to identify small molecule antagonists of the glucocorticoid receptor (GR) signaling pathway (AID 720692; active = well fitted inhibition curve with a large enough effect in the signal ratio in the repeat runs, not every such curve was filed as active; the % refers to the signal ratio)
Summary of the method: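 Quantitative HTS in antagonist format: HeLa cells expressing endogenous GR and a stably integrated GRE-bla reporter, stimulated with 5 nM dexamethasone (final) alongside test compounds for 18 h.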

| Compound | Potency [1] | Potency [2] | Potency [3] | Potency [4] | Potency [5] | Potency [6] | outcome [7] | Potency [8] | Potency [9] | outcome [10] | outcome [11] | outcome [12] | outcome [13] | outcome [14] | Potency [15] | Potency [16] | Potency [17] | Potency [18] | Potency [19] | Potency [20] |
| --- | --- | --- | --- | --- | --- | --- | --- | --- | --- | --- | --- | --- | --- | --- | --- | --- | --- | --- | --- | --- |
| O=C(Cn1cnnn1)N[C@@H]1C(=O)N2C(C(=O)O)=C(CSc3nncs3)CS[C@H]12 | inactive | inactive | inactive | inactive | inactive | inactive | inactive | inactive | inactive | inactive | inactive | inactive | inactive | inactive | inactive | inactive | inactive |  |  |  |
| CCCCCCCCOC(=O)c1cc(O)c(O)c(O)c1 | 61.1 µM (active) | inactive | 54.5 µM (active) | inactive | 13.7 µM (active) | 6.11 µM (active) | inactive | inactive | inactive |  | inactive | inactive | inactive | inactive | inactive | inactive | inactive | inactive |  |  |
| CO[C@H]1C[C@H](O[C@H]2[C@H](C)[C@@H](O[C@@H]3O[C@H](C)C[C@H](N(C)C)[C@H]3O)[C@@H](C)C[C@]3(CO3)C(=O)[C@H](C)[C@@H](O)[C@@H](C)[C@@H](C)OC(=O)[C@@H]2C)O[C@@H](C)[C@@H]1O | inactive | inactive | inactive | inactive | inactive | inactive | inactive | inactive | inactive |  | inactive | inactive | inactive | inactive | inactive | inactive | inactive | inactive | inactive | inactive |
| CC(C)(Oc1ccc(C2CCCc3ccccc32)cc1)C(=O)O (stereo not drawn) | inactive | inactive | inactive | inactive | inactive | inactive | inactive | inactive | inactive | inactive | inactive |  | inactive | inactive | inactive | inactive | inactive |  | inactive | inactive |
| CCCCCCCCCCCC[n+]1ccc2ccccc2c1 | 26.6 µM (active) | inactive | 29.8 µM (active) | 7.5 µM (active) | inactive | 2.98 µM (active) | inactive | inactive | inactive |  | inactive | inactive | inactive | inactive | inactive | inactive | inactive | inactive |  |  |
| O=C1c2ccccc2CN2C(=O)c3ccccc3CN12 | inactive | inactive | inactive | inactive | inactive | inactive | inactive | inactive | inactive | inactive | inactive | inactive | inactive | inactive | inactive | inactive | inactive |  | inactive | inactive |
| CCOc1ccc(NC(=S)Nc2ccc(OCC)cc2)cc1 | inactive | inactive | inactive | inactive | inactive | 11.9 µM (active) | inactive | inactive | inactive |  | inactive | inactive | inactive | inactive | inactive | inactive | inactive | inactive |  |  |
| CC[C@@H](C)[C@@H](N)C1=N[C@H](C(=O)N[C@@H](CC(C)C)C(=O)N[C@@H](CCC(=O)O)C(=O)N[C@@H](C(=O)N[C@@H]2CCCCNC(=O)[C@@H](CC(N)=O)NC(=O)[C@@H](CC(=O)O)NC(=O)[C@@H](Cc3cnc[nH]3)NC(=O)[C@@H](Cc3ccccc3)NC(=O)[C@@H]([C@H](C)CC)NC(=O)[C@@H](CCCN)NC2=O)[C@@H](C)CC)CS1 (X1-LE[d(aIle)][dK][dOrn][dI][dF][dH][dD][dN]; lactam 4-C) | inactive | inactive | inactive | inactive | inactive | inactive | inactive | inactive | inactive |  | inactive | inactive | inactive | inactive | inactive | inactive | inactive | inactive |  |  |
| CCN(CC)CCNC(=O)c1ccc(NS(C)(=O)=O)cc1 | inactive | inactive | inactive | inactive | inactive | inactive | inactive | inactive | inactive |  | inactive | inactive | inactive | inactive | inactive | inactive | inactive | inactive | inactive | inactive |
| O=C1OC(=O)c2cc(-c3ccc4c(c3)C(=O)OC4=O)ccc21 | inactive | inactive | inactive | inactive | inactive |  | inactive | inactive | inactive | inactive | inactive |  | inactive | inactive | inactive | inactive | inactive | inactive | inactive |  |
| CN[C@@H]1[C@@H](O[C@H]2O[C@H](CO)[C@@H](N)[C@H](O)[C@H]2O)O[C@H]2C[C@@H](N)[C@@H](O[C@H]3[C@H](O)[C@@H](O)[C@H](N)C[C@@H]3N)O[C@@H]2[C@@H]1O | inactive | inactive | inactive | inactive | inactive |  | inactive | inactive | inactive | inactive | inactive |  | inactive | inactive | inactive | inactive | inactive | inactive | inactive | inactive |
| C[S+](CC[C@H](N)C(=O)O)C[C@H]1O[C@@H](n2cnc3c(N)ncnc32)[C@H](O)[C@@H]1O (stereo partly drawn) | inactive | inactive | inactive | inactive | inactive |  | inactive | inactive | inactive | inactive | inactive |  | inactive | inactive | inactive | inactive | inactive | inactive |  |  |
| O=C(O)c1ccc(NC2OC[C@@H](O)[C@H](O)[C@H]2O)cc1 (stereo partly drawn) | inactive | inactive | inactive | inactive | inactive |  | inactive | inactive | inactive | inactive | inactive | inactive | inactive | inactive | inactive | inactive | inactive | inactive | inactive |  |
| CC1CCCC(C)N1NC(=O)c1ccc(Cl)c(S(N)(=O)=O)c1 (stereo not drawn) | inactive | inactive | inactive | inactive | inactive |  | inactive | inactive | inactive | inactive | inactive | inactive | inactive | inactive | inactive | inactive | inactive | inactive | inactive | inactive |
| C/C=C/C1=C(C(=O)O)N2C(=O)[C@@H](NC(=O)[C@H](N)c3ccc(O)cc3)[C@H]2SC1 | inactive | inactive | inactive | inactive | inactive | inactive | inactive | inactive |  | inactive | inactive | inactive | inactive | inactive | inactive | inactive | inactive | inactive | inactive | inactive |
| COc1ccc([C@@H]2CC(=O)c3c(O)cc(O[C@@H]4O[C@H](CO[C@@H]5O[C@@H](C)[C@H](O)[C@@H](O)[C@H]5O)[C@@H](O)[C@H](O)[C@H]4O)cc3O2)cc1O | inactive | inactive | inactive | inactive | inactive | inactive | inactive | inactive | inactive |  | inactive |  | inactive | inactive | inactive | inactive | inactive | inactive | inactive | inactive |
| CC(C)NCC1CCc2cc(CO)c([N+](=O)[O-])cc2N1 (stereo not drawn) | inactive | inactive | inactive | inactive | inactive |  | inactive | inactive | inactive | inactive | inactive | inactive | inactive | inactive | inactive | inactive | inactive | inactive | inactive | inactive |
| O=C[C@H](O)[C@@H](O)[C@@H](O)[C@H](O)CO | inactive | inactive | inactive | inactive | inactive |  | inactive | inactive | inactive | inactive | inactive | inactive | inactive | inactive | inactive | inactive | inactive | inactive | inactive | inactive |
